Values quoted from earlier work in PubChem BioAssay AID977608.
About 4,300 (100%) of roughly 4,300 compounds were called active. Cut-off not given; nearly all actives show IC50 up to about 1400 µM. The set was probably picked from earlier hits. Some of the results follow. Square brackets hold non-standard residues; d marks the D form. Peptide text beside a SMILES is read from it. β3hR = N=C(N)NCCC[C@H](N)CC(=O)O; β3hE = N[C@@H](CCC(=O)O)CC(=O)O; β3hQ = NC(=O)CC[C@H](N)CC(=O)O; β3hD = NC(CC(=O)O)CC(=O)O; β3hA = C[C@H](N)CC(=O)O

Experiment: protein-ligand inhibition affinities from structures – PDB-derived complexes (AID 977608)

For `CC(C)Oc1ccc(-c2ccnc(NC([P+](O)(O)O)[P+](O)(O)O)c2)cc1`, the IC50 (literature IC50, protein: human farnesyl pyrophosphate synthase (FPPS), PDB entry 4h5c) is listed as 0.028 µM (active).
For `C[C@H](CC(=O)O)C1NN(C)C2N=C(N)NC(=O)C2C1O` (some centres not stated), the IC50 (literature IC50, protein: Dihydropteroate Synthase, PDB entry 4d9p) is given as 145 µM (active).
For `COc1ccc(C(=O)CCC(=O)O)c(O)c1`, the IC50 (literature IC50, protein: Orotidine 5'-phosphate decarboxylase, PDB entry 3vi2) is listed as 170 µM (active).
For `CN1CCN(c2ccc(-c3ccncc3-c3cc(F)c(O)c(F)c3)cc2)CC1`, the IC50 (literature IC50, protein: Ribosomal protein S6 kinase alpha-3 RSK2, PDB entry 4nus) is listed as 0.005 µM (active).
For `CCCn1cnc2c1c(=O)n(CCCCC(C)=O)c(=O)n2C`, the IC50 (literature IC50, protein: Chitinase A(W275G mutant), PDB entry 3as2) is listed as 360 µM (active).
For `CC[C@H](C)[C@H](NC(C)=O)C(=O)N[C@@H](Cc1ccc(O)cc1)C(=O)N[C@@H](Cc1ccc(O)cc1)[P+](O)(O)O`, the IC50 (literature IC50, protein: Human testis angiotensin converting enzyme, PDB entry 4bzr) is listed as 0.025 µM (active).
In the case of `O=C(NCc1cccc(O)c1)Nc1nc(-c2ccncc2)cs1`, the IC50 (literature IC50, protein: Rho-associated protein kinase 1, PDB entry 3twj) is given as 0.0145 µM (active).
For `C[C@@H]1COC[C@@H](C)[N+]1=C1CC(=O)N2CC[C@@H](C(F)(F)F)[N+](Cc3ccc(Cl)s3)=C2N1`, the IC50 (literature IC50, protein: PHOSPHATIDYLINOSITOL 3-KINASE CATALYTIC SUBUNIT TYPE 3 Vsp34, PDB entry 4uwk) is listed as 0.001 µM (active).
In the case of `CC(C)OCC[N+]1=C2NC(=[N+]3CCOCC3)CC(=O)N2CC[C@H]1C(F)(F)F`, the IC50 (literature IC50, protein: PHOSPHATIDYLINOSITOL 3-KINASE CATALYTIC SUBUNIT TYPE 3 Vsp34, PDB entry 4uwg) is given as 0.007 µM (active).
In the case of `O/N=C/c1ccc(O)cc1`, the IC50 (literature IC50, protein: Macrophage Migration Inhibitory Factor (MIF), PDB entry 2ooz) is listed as 7 µM (active).
In the case of `CC(C)[C@H]1[C@H](C(=O)N2CCC[C@H]2C(=O)N(C)C)SC2=N[C@@](C)(c3ccc(Cl)cc3)[C@@H](c3ccc(Cl)cc3)N21`, the IC50 (literature IC50, protein: E3 ubiquitin-protein ligase Mdm2, PDB entry 3vzv) is listed as 0.0092 µM (active).
In the case of `CC(C)C[C@H](N[P+](O)(O)O[C@@H]1O[C@@H](C)[C@H](O)[C@@H](O)[C@H]1O)C(=O)N[C@@H](Cc1c[nH]c2ccccc12)C(=O)O`, the IC50 (literature IC50, protein: human neutral endopeptidase (Neprilysin), PDB entry 1dmt) is listed as 0.002 µM (active).
For `O=C1N=C(c2ccccc2)C=CC1O` (configuration not stated), the IC50 (literature IC50, protein: Polymerase PA, PDB entry 4m5o) is given as 0.38 µM (active).
For `Nc1csc2nccnc12`, the IC50 (literature IC50, protein: Dengue virus 3 non-structural protein 5, PDB entry 4ctk) is given as 10000 µM (active).
For `O[C@@H]1[C@@H](CO[P+](O)(O)O)O[C@](O)(CO[P+](O)(O)O)[C@H]1O`, the IC50 (literature IC50, PDB entry 4fxf) is given as 6.5 µM (active).
For `CCN1CCN(C(=O)N[C@@H](C(=O)N[C@H](C=O)[C@@H]2N[C@@H](C(=O)O)C(C)(C)S2)c2ccccc2)C(=O)C1=O`, the IC50 (literature IC50, protein: Penicillin-binding protein 3, PDB entry 4kqo) is given as 0.166 µM (active).
For `CCN1CCN(C(=O)N[C@@H](C(=O)N[C@H](C(=O)O)[C@H]2N[C@@H](C(=O)O)C(C)(C)S2)c2ccccc2)C(=O)C1=O`, the IC50 (literature IC50, protein: Penicillin-binding protein 3, PDB entry 4kqq) is listed as 126 µM (active) and the IC50 (literature IC50, protein: Penicillin-binding protein 3, PDB entry 4kqr) is listed as 126 µM (active).
In the case of `CC(=O)Nc1cc(Oc2ccc3c(ccn3C(=O)Nc3ccc(CN4CCN(C)CC4)c(C(F)(F)F)c3)c2)ncn1`, the IC50 (literature IC50, protein: Tyrosine-protein kinase JAK2, PDB entry 3ugc) is given as 0.947 µM (active).
For `N#C[C@@H](Cc1cccc(C(=O)c2c[nH]c3ncccc23)c1)C(N)=O`, the IC50 (literature IC50, protein: Ribosomal protein S6 kinase alpha-3, PDB entry 4jg7) is listed as 0.12 µM (active).
In the case of `O=C(N[C@H]1CCCCCCC[C@@H]2C[C@@]2(C(=O)NS(=O)(=O)C2CC2)NC(=O)[C@@H]2C[C@@H](OC(=O)N3CCc4ccccc4C3)CN2C1=O)OC1CCCC1`, the IC50 (literature IC50, protein: Serine protease NS3, PDB entry 4ktc) is listed as 0.001 µM (active).
For `CCCCC[C@H](CC(=O)NO)C(=O)N[C@H](C(=O)N1CCC[C@H]1C(=O)O)C(C)C`, the IC50 (literature IC50, protein: Peptide Deformylase from Staphylococcus aureus, PDB entry 1q1y) is given as 0.02 µM (active).
In the case of H-MHRVSAALEEANKVFL-OH, the IC50 (literature IC50, protein: Maltose ABC transporter periplasmic protein, Nuclear receptor subfamily 0 group B member 2 chimeric construct MBP-SHP, PDB entry 4nuf) is given as 5 µM (active).
For H-FLNKDLEVDGHFVTM-OH, the IC50 (literature IC50, protein: HLA class I histocompatibility antigen, A-2 alpha chain HLA-A*0201, PDB entry 4u6y) is listed as 0.083 µM (active).
In the case of H-GSDARFLRGYHLYA-OH, the IC50 (literature IC50, protein: HLA class II histocompatibility antigen, DR alpha chain, PDB entry 4ov5) is given as 0.0369 µM (active).
In the case of `O=C(Nc1ccccc1N1CCNCC1)c1csc(-n2ncc3ccccc32)n1`, the IC50 (literature IC50, protein: Serine/threonine-protein kinase Chk1, PDB entry 4hyi) is listed as 0.003 µM (active).
In the case of `CN1C(=O)N[C@H](Cc2c[nH]c3c(Cl)cccc23)C1=O`, the IC50 (literature IC50, protein: Receptor-interacting serine/threonine-protein kinase 1 (C34A, C127A, C233A, C240A mutation), PDB entry 4ith) is given as 0.317 µM (active).
For `CO[C@H]1CCO[C@@]2(C)Oc3c(C)c(=O)c4c(O)c(c5oc6cccc(OCCCCN7CCN(CCn8ccnc8)CC7)c6nc5c4c3C2=O)NC(=O)[C@H](C)CCC[C@H](C)[C@H](O)[C@@H](C)[C@@H](O)[C@@H](C)[C@H](OC(C)=O)[C@@H]1C`, the IC50 (literature IC50, protein: DNA-directed RNA polymerase subunit alpha, PDB entry 4kn7) is given as 0.024 µM (active).
In the case of `CCN(CC)CCOc1cccc2oc3c4c(O)c5c(=O)c(C)c6c(c5c3nc12)C(=O)[C@@](C)(OCC[C@H](OC)[C@@H](C)[C@@H](OC(C)=O)[C@H](C)[C@H](O)[C@H](C)[C@@H](O)[C@@H](C)CCC[C@@H](C)C(=O)N4)O6`, the IC50 (literature IC50, protein: DNA-directed RNA polymerase subunit alpha, PDB entry 4kn4) is listed as 0.057 µM (active).
For `CC[C@H](C)[C@H](NC(=O)[C@H](C)N)C(=O)N[C@H](C)C(=O)N[C@@H](C)C(=O)N[C@@H](CCC(N)=O)CC(=O)N[C@@H](CC(C)C)C(=O)N[C@@H](CCCN=C(N)N)C(=O)N[C@@H](CCCN=C(N)N)CC(=O)N[C@@H](CCSC)C(=O)N[C@@H](C)C(=O)N[C@@H](CC(=O)O)C(=O)N[C@@H](CC(=O)O)CC(=O)N[C@@H](CC(C)C)C(=O)N[C@@H](CC(N)=O)C(=O)N[C@@H](C)CC(=O)N[C@@H](CCC(N)=O)C(=O)N[C@@H](Cc1ccc(O)cc1)C(=O)N[C@@H](CCC(=O)O)C(N)=O`, the IC50 (literature IC50, protein: fusion protein of mouse and human Mcl-1, PDB entry 4bpj) is given as 1 µM (active).
For `CC[C@H](C)[C@H](NC(=O)C[C@H](CCC(=O)O)NC(=O)[C@H](CCC(=O)O)NC(=O)[C@H](C)N)C(=O)NCC(=O)N[C@@H](C)C(=O)N[C@@H](CCC(N)=O)CC(=O)N[C@@H](CC(C)C)C(=O)N[C@@H](CCCN=C(N)N)C(=O)N[C@@H](CCCN=C(N)N)CC(=O)N[C@@H](CCSC)C(=O)N[C@@H](C)C(=O)N[C@@H](CC(=O)O)C(=O)N[C@@H](CC(=O)O)CC(=O)N[C@@H](CC(C)C)C(=O)N[C@@H](CC(N)=O)C(=O)N[C@@H](C)CC(=O)N[C@@H](CCC(N)=O)C(=O)N[C@@H](Cc1ccc(O)cc1)C(=O)O` (H-AE[β3hE]IGA[β3hQ]LR[β3hR]MAD[β3hD]LN[β3hA]QY-OH), the IC50 (literature IC50, protein: fusion protein of mouse and human Mcl-1, PDB entry 4bpi) is listed as 0.67 µM (active).
In the case of `Nc1ncc2c(n1)-c1c([nH]c3ccc(Br)cc13)CCC2`, the IC50 (literature IC50, protein: Mitogen-activated protein kinase kinase kinase 14, PDB entry 4idt) is given as 0.1 µM (active).
In the case of `N#CNC(=NCCCCCCOc1ccc(Cl)cc1)Nc1ccncc1`, the IC50 (literature IC50, protein: Human Nicotinamide Phosphoribosyltransferase, PDB entry 4o12) is given as 0.002 µM (active).
For `CCOc1ccc(C(=O)Nc2ccc(F)c([C@@]3(C)NC(N)OCC3(F)F)c2)nc1` (some centres not stated), the IC50 (literature IC50, protein: BETA-SECRETASE 2, PDB entry 3zlq) is listed as 0.904 µM (active) and the IC50 (literature IC50, protein: Beta-secretase 1, PDB entry 4j0t) is listed as 0.184 µM (active).
In the case of `CCOP(=O)(COc1ccc(CCc2cnc3c(c2)C(=O)N(C)c2cccnc2N3CC)cc1)OCC`, the IC50 (literature IC50, protein: Reverse transcriptase, PDB entry 4i7f) is listed as 0.1 µM (active).
For `O=C(COc1ccccc1[P+](O)(O)O)Nc1cc(C(F)(F)F)ccc1Cl`, the IC50 (literature IC50, protein: 14-3-3 protein sigma, PDB entry 4dhp) is given as 36 µM (active).
In the case of `O=C(COc1ccccc1[P+](O)(O)O)Nc1ccccc1C(F)(F)F`, the IC50 (literature IC50, protein: 14-3-3 protein sigma, PDB entry 3t0l) is given as 30 µM (active).
For `O=C(COc1ccccc1[P+](O)(O)O)Nc1ccccc1Cl`, the IC50 (literature IC50, protein: 14-3-3 protein sigma, PDB entry 4dhr) is listed as 27 µM (active).
In the case of `O=C(COc1ccccc1[P+](O)(O)O)Nc1cccc(Cl)c1Cl`, the IC50 (literature IC50, protein: 14-3-3 protein sigma, PDB entry 4dhu) is given as 5 µM (active).
In the case of `N#Cc1c(F)cc(O)cc1SCCS(O)(O)O`, the IC50 (literature IC50, protein: M-phase inducer phosphatase 2 CDC25B, PDB entry 4wh9) is given as 1000 µM (active).
In the case of `COc1cc2cc(c1)NC(=O)/C(C)=C/CC[C@H](OC(N)=O)[C@@H](OC(N)=O)/C(C)=C/[C@H](C)[C@@H](OC)[C@@H](OC)COC2`, the IC50 (literature IC50, protein: Heat shock protein HSP 90-alpha, PDB entry 4jql) is listed as 1 µM (active).
